# S1P2 blocker: antagonists of human S1P2 receptor; O95136; AID 736; 97,000 compounds, 0.21% hits; cell-based S1P2 antagonist assay, inhibition at 5 uM; inhibition, % at 5 µM; in the data active means inhibition above about 45%;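 further: CRE beta-lactamase reporter cells expressing human S1P2 stimulated with S1P; 0% = agonist at EC80 alone and 100% = agonist plus reference antagonist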
# Target sequence (O95136 whole entry, looked up): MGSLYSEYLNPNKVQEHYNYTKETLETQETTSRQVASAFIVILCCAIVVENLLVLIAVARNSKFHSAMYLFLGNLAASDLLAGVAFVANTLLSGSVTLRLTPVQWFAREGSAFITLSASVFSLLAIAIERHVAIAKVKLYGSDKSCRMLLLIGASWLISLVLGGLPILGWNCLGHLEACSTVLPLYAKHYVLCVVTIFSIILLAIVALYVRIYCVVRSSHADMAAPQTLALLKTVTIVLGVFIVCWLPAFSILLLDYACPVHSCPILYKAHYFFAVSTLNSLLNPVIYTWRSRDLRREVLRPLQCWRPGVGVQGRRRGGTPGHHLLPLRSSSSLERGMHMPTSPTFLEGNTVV
# PLAP activator: human PLAP activation; purified PLAP enzyme, luminescent substrate read-out; stronger effect = higher value; activation fold at 20 µM; 96,000 compounds, 1.2% hits; AID 696; in the data active means activation fold above about 2
# S1P2 ag: agonists of human S1P2 receptor; O95136; S1P2-expressing cell line, agonist reporter read-out; activation, % at 4.5 µM; 97,000 compounds, 0.46% hits; in the data active means activation above about 16%;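 further: 0% = vehicle low control and 100% = maximal reference agonist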
# GALR2 ag: agonists of human galanin receptor 2 (GALR2); GALR2-expressing cells, agonist activation read-out; O43603; 140,000 compounds, 0.48% hits; activation, % (concentration not given with the values); in the data active means activation above about 5%, passing the limit was not always enough;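 further: 0% = vehicle buffer wells and 100% = reference agonist at full effect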
# GALR2 blocker: blocks the human galanin receptor 2; O43603; GALR2-expressing cells, antagonist mode; inhibition, % at 4 µM; 140,000 compounds, 0.39% hits; in the data active means inhibition above about 27%;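 further: cells stimulated with galanin 1-16 at roughly its EC80; 0% = agonist challenge control and 100% = basal control without agonist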
# Starred values were filed as active, the others as inactive; . = not tested or not shown. Most compounds without a hit are left out; they make up all but 2% or so of the library.
SMILES,S1P2 blocker,PLAP activator,S1P2 ag,GALR2 ag,GALR2 blocker
CCc1nnc(NC(=O)CSc2nc3cccnc3n2Cc2ccccc2)s1,-15,.,-6,-1,7
Cc1ccc(-c2cc(C(F)F)nc(NCc3cccnc3)n2)cc1,-12,.,-7,5.0*,-6
CC(C)n1c(=NC(=O)c2ccco2)c(C#N)cc2c(=O)n3ccccc3cc21,.,.,.,6.3*,0
CCN(c1ccc(NC(=O)COC(=O)c2ccc(S(=O)(=O)N3CCCC3)cc2)cc1)C(C)C,-6,1.1,-3,-3,2
Cc1ccc(N2C(=O)c3cccc4c(Oc5ccccc5[N+](=O)[O-])ccc(c34)C2=O)c(C)c1,.,.,.,-1,-4
CCOc1ccc(-n2c(C)nnc2SCC(=O)N(CC)CC)cc1,-10,1,-2,-1,-8
Oc1cccc(C(=S)N2CCN(Cc3ccccc3)CC2)c1,12,1.4,56*,-1,0
CCOC(=O)c1[nH]c2ccc(F)cc2c1NC(=O)c1cc(OC)c(OC)c(OC)c1,-33,1.3,18*,-1,6
Oc1cccc(-c2nc3ccc4ccccc4c3c3c2CCC3)c1,-10,1.7,3,-1,14
COc1cccc(CNC(=O)CSCc2cnn(-c3ccccc3)c2-n2cccc2)c1OC,-4,2.6*,-4,-2,-12
CCOC(=O)C(Sc1n[nH]c(N)n1)c1ccccc1 (configuration not stated),-4,1.3,-3,-3,3
CCCCN1C=C(C(=O)OC)C(c2ccccc2C(F)(F)F)C(C(=O)OC)=C1,-17,0.9,19*,1,-10
CC1(C)CC(=O)C(/C=N/n2c(C(F)(F)F)nc3ccccc3c2=O)=C(O)C1,3,1,-4,-2,9
Cc1cc(C)cc(Oc2nc(C(F)(F)F)nc3ccccc23)c1,-33,1.1,18*,-2,-3
Cc1ccc(CSc2nnc(-c3ccco3)n2N)cc1,6,0.9,26*,-3,-5
Cn1c(C(=O)N2CCCC2)cc2c(=O)n(C)c3ccccc3c21,-25,0.9,21*,-1,-15
COc1ccc(CCN2C(=O)c3cccc4c(C(=O)N5CCCCC5)ccc(c34)C2=O)cc1OC,.,.,.,1,2
CCN(C(=O)CCc1nc(-c2ccc(OC)cc2)no1)c1cc(OC)ccc1OC,-31,2*,1,-1,-9
CCOC(=O)C[n+]1c(C)ccc2c1CCC2,-6,.,-2,-2,12
CCCc1cc(=O)oc2c(CN3CCCC3)c(O)ccc12,-9,1.3,0,1,-4
O=C(N/N=C/c1ccc(O)cc1)c1csc2c1CCCC2,.,.,.,-1,7
O=C(Nc1ccccc1)NC1(C(=O)NCCCN2CCOCC2)CCCCC1,8,1.4,-4,-2,-6
CN(C(=O)CN1CCC(NC(=O)C2CCCCC2)CC1)C1CCCCC1,0,2*,-4,-2,2
c1cnc2c(OCc3nc4ccccc4[nH]3)cccc2c1,5,2.1*,-4,-2,15
O=C(Nc1ccc2nc(-c3cccs3)[nH]c2c1)c1cccs1,-28,1.2,4,-1,14
SMILES,S1P2 blocker,PLAP activator,S1P2 ag,GALR2 ag,GALR2 blocker
Cc1cc(-n2c(C)cc(C(=O)CSc3nnc4sc5ccccc5n34)c2C)no1,-14,1.1,-2,-3,-3
Nc1nc2n(n1)C(c1c(F)cccc1Cl)CC(c1ccc(F)cc1)N2 (configuration not stated),-2,.,-7,-1,8
CCC(=O)NNc1ncnc2ccccc12,.,.,.,-2,-3
c1cncc(-c2nc(NCC3COc4ccccc4O3)c3ccccc3n2)c1 (configuration not stated),-7,0.8,4,-1,5
Cc1cc(C(=O)O)ccc1-n1c(C)ccc1C,10,.,25*,-2,0
CCNC(=S)NC1CC2CCCC(C1)N2Cc1ccco1 (configuration not stated),-15,1.2,-8,-4,4
Cc1cc(C)c(OCCNC(=O)c2ccccc2Sc2ccccc2C#N)c(C)c1,.,.,.,-1,4
CCN(CC)c1ccc2cc(S(=O)(=O)c3ccc(C)cc3)c(=O)oc2c1,.,.,.,6.0*,3
CC1(C)c2ccccc2N2CCC(=O)NC21/C=C/c1ccco1 (configuration not stated),0,1.6,-4,6.1*,-5
CCCCC1NC(=S)N(C2CCCCC2)C1=O (configuration not stated),.,.,.,7.1*,1
Nc1ncnc2nc(SCc3ccc(Cl)cc3Cl)[nH]c12,-17,2.3*,-3,0,2
O=C(N/N=C\c1ccccn1)C1COc2cc3ccccc3cc2O1 (configuration not stated),-15,2*,0,-1,0
CC(C)CC(/C(O)=C(\C#N)c1nc2ccccc2[nH]1)N1C(=O)c2ccccc2C1=O (configuration not stated),0,2.1*,-8,0,-2
Cc1cc(Cl)c(S(=O)(=O)N2CCCCCC2)cc1OCC(=O)NC1CCCCC1,30,2*,-2,1,-10
O=C(c1ccccc1)c1ccc2nc[nH]c2c1,22,2*,-3,-4,3
Cc1ccc(-n2ncc3c(N4CCCC4)ncnc32)c(C)c1,1,.,-1,-3,-4
CCOC(=O)c1ccc(-n2c(=O)[nH]c3ccccc3c2=O)cc1,-41,2*,-1,0,-14
COCC(C)n1c(C)cc(C(=O)COc2ccc(S(=O)(=O)N3CCOCC3)cc2Cl)c1C (configuration not stated),.,2*,.,0,4
CCOC(=O)Nc1ccc2c(c1)N(C(=O)CCN(C)C)c1ccccc1S2,-5,1.2,-8,-2,30*
Cc1ccc(-c2cc(-c3ccc(F)cc3)c(C#N)c(N)n2)o1,.,.,.,4,1
COc1cc(CNC2CCCC2)cc(Cl)c1OCc1ccccc1F,5,2*,-2,7,-9
O=C(Nc1ccccn1)Nc1cccs1,15,0.9,133*,0,2
CCOc1ccccc1CSc1nc2ccccc2[nH]1,.,.,.,-1,3
Cc1nc2ccccc2nc(C)c1=NOCc1ccccc1Cl,.,.,.,-1,15
CC1(C)COC(c2coc3ccccc3c2=O)OC1,.,.,.,-1,3
Cc1ccccc1C(=O)NNC(=O)Cc1ccccc1,6,2*,-7,-3,5
Cc1cc(=O)[nH]c(N2CCCC2)n1,11,0.8,-10,-3,2
CCOC(=O)C1CCCN(S(=O)(=O)c2cccc3cccnc23)C1 (configuration not stated),-7,1.3,-5,-2,-1
Cc1ccc(OCCNC(=O)c2ccco2)cc1C,18,0.8,50*,-2,2
